Assay [1] is described as follows: compounds binding Alexa647 anti-His antibody – biochemical, small-molecule microarray, 635 nm fluorescence, artefact control for SMM control protein annotation, primary screen (AID 1128).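 Also: score merges feature fluorescence with signal-to-noise for each printed compound spot.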 To be noted: higher = more signal.
Assay [2] has as its system Human papillomavirus type 1a E7 protein (residues 1-88). Put plainly: HPV1a E7 small-molecule binders, primary screen, biochemical, small-molecule microarray, residues 1-88, 635 nm (AID 1129). As to conditions: small-molecule microarray binding, fluorescence 635 nm; higher = more signal.
Assay [3] addresses Focal adhesion kinase 1 (Homo sapiens) (UniProt Q05397). Kind of assay: PTK2 protein binding on printed compound slides – biochemical, small-molecule microarray, 635/667 nm fluorescence, BSA, DTT, primary screen (AID 1130).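 Also: composite of spot emission at 667 nm and signal to noise over triplicate slides.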 As to conditions: 635 nm fluorescence, higher = more signal.
For assay [4], the system named is Fibrinogen (Alexa647-labelled). Put plainly: Alexa647-fibrinogen binding to printed small molecules – biochemical, small-molecule microarray, 635/667 nm fluorescence, artefact control for SMM control-protein annotation, profiling panel (AID 1131).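 Also: z-score merges 667 nm fluorescence with per-spot signal-to-noise over triplicate slides.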 To be noted: fibrinogen-A647 binding fluorescence, higher = more signal.
Assay [5] addresses Follistatin (Homo sapiens) (UniProt P19883). Kind of assay: FST protein binding to printed compounds – biochemical, small-molecule microarray, 635/667 nm fluorescence, primary screen (AID 1132). As to conditions: 635 nm fluorescence, higher = more signal.
The target of assay [6] is Fibroblast growth factor 2 (Homo sapiens) (UniProt P09038). Put plainly: basic fibroblast growth factor binding to printed compounds – biochemical, small-molecule microarray, 635/667 nm fluorescence, primary screen (AID 1133). To be noted: FGF2, fluorescence 635/667, higher = more signal.
Assay [7] in a line: JC-1 mitochondrial potential readout, lung cancer cells – cell-based, A549, JC-1 fluorescence, basal, 24 h, 100 nL, profiling panel (AID 1138).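 Also: A549 lung adenocarcinoma cells under basal conditions with no added stimulus; test concentration not given here.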 To be noted: higher = more signal.
The next assay concerns Lefty1. Kind of assay: Lefty1 protein binding to printed compounds – biochemical, small-molecule microarray, 635/667 nm fluorescence, primary screen (AID 1139). To be noted: fluorescence 635/667, higher = more signal.
The test system of assay [8] is wheat germ agglutinin (Triticum aestivum), Alexa647-labelled. Put plainly: Alexa647-WGA lectin binding to printed small molecules – biochemical, small-molecule microarray, 635/667 nm fluorescence, artefact control for SMM control-protein annotation, profiling panel (AID 1140).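 Also: score merges 667 nm feature emission with signal to noise over triplicate slides.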 To be noted: WGA-A647 binding, 635 nm fluorescence, higher = more signal.
Assay [9] concerns the target Luciferin 4-monooxygenase (Photinus pyralis) (UniProt P08659). Put plainly: inhibition of purified Photinus pyralis luciferase – biochemical, luminescence, purified enzyme, 2006 set, primary screen (AID 1141).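 Also: cell-free assay with purified firefly luciferase at 100 ng per well in PBS; test concentration not given here.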 To be noted: purified firefly luciferase, SteadyGlo luminescence, 30 min; higher = more signal, called active from +8 up or from −8 down.
The test system of assay [10] is Wnt5a (protein binding on small-molecule microarray). Put plainly: small molecules binding Wnt5a protein – biophysical, small-molecule microarray, 635/667 nm fluorescence, primary screen (AID 1142).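 Also: fluorescence read at 667 nm with signal to noise per printed feature.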 To be noted: 635 nm fluorescence, higher = more signal.
A short description of assay [11]: ATP-based viability of Huh7 replicon cells – cell-based, CellTiter-Glo luminescence, basal, 48 h, cytotoxicity control for HCV replication inhibitor project, primary screen (AID 1143).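 Also: Huh7 hepatoma cells carrying a hepatitis C replication reporter with no stimulus; test concentration not given here.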 To be noted: higher = more signal, called active from +8 up or from −8 down. On the technique in general: Replicon systems follow genome replication, usually without infectious particles.

Assay [12] in a line: Pseudomonas biofilm growth suppression – PAO1 strain, BacTiter-Glo luminescence, LB-PBS, primary screen (AID 1144). To be noted: P. aeruginosa PAO1 biofilm, 12 h, higher = more signal.
Assay [13] can be described thus: basal CRE-LacZ reporter activity in PC12 – cell-based, unstimulated, primary screen (AID 1145). To be noted: no forskolin, luminescence, 4.5 h, higher = more signal, called active from +8 up or from −8 down.
Assay [14] can be described thus: forskolin-driven CRE-LacZ activity in PC12 – cell-based, CRE-LacZ reporter, forskolin-stimulated, primary screen (AID 1146).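 Also: PC12 cells with 6xCRE LacZ reporter stimulated by forskolin 10 µM; beta-galactosidase reporter signal reflecting CREB driven transcription.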 To be noted: luminescence, 4.5 h, higher = more signal, called active from +8 up or from −8 down.
The target in assay [15] is Streptavidin (Streptomyces avidinii) (UniProt P22629). Put plainly: compounds binding control protein streptavidin – biophysical, small-molecule microarray, 635/667 nm fluorescence, artefact control for SMM compound annotation, primary screen (AID 1147).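 Also: signal reflects streptavidin binding to arrayed compounds as a control protein.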 To be noted: higher = more signal.
A short description of assay [16]: probe aInhba binding on compound microarray – biochemical, small-molecule microarray, 635/667 nm fluorescence, primary screen (AID 1148).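 Also: score merges 667nm spot fluorescence with signal-to-noise for antibody binding to printed compounds.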 To be noted: higher = more signal.
The target in assay [17] is Torsin-1A (Homo sapiens) (UniProt O14656). Kind of assay: TOR1A wild-type binding on microarray – cell lysate, small-molecule microarray, lysate, 635/667 nm, primary screen (AID 1149). To be noted: COS7 hTOR1A-WT lysate, 635 nm fluorescence, higher = more signal.
For assay [18] the target is unchanged. Put plainly: torsin A mutant lysate binding on microarrays – cell lysate, small-molecule microarray, COS7 lysate, 635/667 nm fluorescence, primary screen (AID 1150).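 Also: score pools 667 nm emission and signal to noise measuring lysate protein binding.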 As to conditions: COS7 hTOR1A mutant lysate, 635 nm fluorescence, higher = more signal.
Assay [19] deals with Sonic hedgehog protein (Shh). Kind of assay: Sonic hedgehog microarray binding compounds – biochemical, small-molecule microarray, 635/667 nm fluorescence, primary screen (AID 1151).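 Also: Shh protein binding to compounds spotted on small-molecule microarray slides; score combines spot fluorescence intensity with signal-to-noise across triplicate slides.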 As to conditions: 635 nm fluorescence, higher = more signal.

Active and inactive are the calls of the source. Unless noted, no rule for the calls is given here.

Sequence of Follistatin (Homo sapiens) (P19883 whole entry, looked up): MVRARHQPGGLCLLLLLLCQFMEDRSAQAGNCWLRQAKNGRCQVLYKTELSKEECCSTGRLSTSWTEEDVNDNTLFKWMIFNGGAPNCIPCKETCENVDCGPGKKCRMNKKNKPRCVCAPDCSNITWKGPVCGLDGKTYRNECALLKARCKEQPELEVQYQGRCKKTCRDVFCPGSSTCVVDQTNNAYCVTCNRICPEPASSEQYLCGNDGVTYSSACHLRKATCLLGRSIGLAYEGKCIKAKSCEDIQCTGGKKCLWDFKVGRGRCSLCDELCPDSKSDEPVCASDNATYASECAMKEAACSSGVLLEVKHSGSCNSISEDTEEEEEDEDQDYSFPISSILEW
Sequence of Fibroblast growth factor 2 (Homo sapiens) (P09038 whole entry, looked up): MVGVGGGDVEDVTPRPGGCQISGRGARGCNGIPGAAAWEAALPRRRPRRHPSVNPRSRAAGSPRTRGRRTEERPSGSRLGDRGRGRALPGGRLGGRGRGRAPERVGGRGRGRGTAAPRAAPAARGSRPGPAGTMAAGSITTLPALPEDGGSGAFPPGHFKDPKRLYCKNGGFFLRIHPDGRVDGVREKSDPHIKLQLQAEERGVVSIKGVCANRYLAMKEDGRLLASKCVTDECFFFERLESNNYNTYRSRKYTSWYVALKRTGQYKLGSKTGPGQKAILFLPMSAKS
Sequence of Luciferin 4-monooxygenase (Photinus pyralis) (P08659 whole entry, looked up): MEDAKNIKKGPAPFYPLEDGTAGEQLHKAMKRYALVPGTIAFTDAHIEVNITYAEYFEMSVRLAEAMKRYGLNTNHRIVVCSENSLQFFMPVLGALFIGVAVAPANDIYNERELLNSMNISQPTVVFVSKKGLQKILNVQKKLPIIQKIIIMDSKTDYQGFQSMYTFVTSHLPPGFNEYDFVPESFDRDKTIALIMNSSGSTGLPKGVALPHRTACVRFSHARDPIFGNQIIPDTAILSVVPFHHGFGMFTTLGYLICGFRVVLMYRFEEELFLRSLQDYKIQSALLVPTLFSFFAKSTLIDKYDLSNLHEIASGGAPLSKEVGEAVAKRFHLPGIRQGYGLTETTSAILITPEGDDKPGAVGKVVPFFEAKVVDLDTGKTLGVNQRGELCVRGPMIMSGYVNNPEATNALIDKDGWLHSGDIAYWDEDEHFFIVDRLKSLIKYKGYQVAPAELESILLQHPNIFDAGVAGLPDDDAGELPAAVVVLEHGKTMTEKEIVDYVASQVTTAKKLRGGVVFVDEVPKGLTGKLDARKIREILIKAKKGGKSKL
Sequence of Streptavidin (Streptomyces avidinii) (P22629 whole entry, looked up): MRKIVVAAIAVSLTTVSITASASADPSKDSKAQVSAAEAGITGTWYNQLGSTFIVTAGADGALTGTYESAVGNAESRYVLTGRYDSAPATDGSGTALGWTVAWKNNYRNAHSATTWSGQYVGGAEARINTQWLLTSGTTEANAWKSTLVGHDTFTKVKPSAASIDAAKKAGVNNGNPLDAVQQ
Sequence of Focal adhesion kinase 1 (Homo sapiens) (Q05397 whole entry, looked up): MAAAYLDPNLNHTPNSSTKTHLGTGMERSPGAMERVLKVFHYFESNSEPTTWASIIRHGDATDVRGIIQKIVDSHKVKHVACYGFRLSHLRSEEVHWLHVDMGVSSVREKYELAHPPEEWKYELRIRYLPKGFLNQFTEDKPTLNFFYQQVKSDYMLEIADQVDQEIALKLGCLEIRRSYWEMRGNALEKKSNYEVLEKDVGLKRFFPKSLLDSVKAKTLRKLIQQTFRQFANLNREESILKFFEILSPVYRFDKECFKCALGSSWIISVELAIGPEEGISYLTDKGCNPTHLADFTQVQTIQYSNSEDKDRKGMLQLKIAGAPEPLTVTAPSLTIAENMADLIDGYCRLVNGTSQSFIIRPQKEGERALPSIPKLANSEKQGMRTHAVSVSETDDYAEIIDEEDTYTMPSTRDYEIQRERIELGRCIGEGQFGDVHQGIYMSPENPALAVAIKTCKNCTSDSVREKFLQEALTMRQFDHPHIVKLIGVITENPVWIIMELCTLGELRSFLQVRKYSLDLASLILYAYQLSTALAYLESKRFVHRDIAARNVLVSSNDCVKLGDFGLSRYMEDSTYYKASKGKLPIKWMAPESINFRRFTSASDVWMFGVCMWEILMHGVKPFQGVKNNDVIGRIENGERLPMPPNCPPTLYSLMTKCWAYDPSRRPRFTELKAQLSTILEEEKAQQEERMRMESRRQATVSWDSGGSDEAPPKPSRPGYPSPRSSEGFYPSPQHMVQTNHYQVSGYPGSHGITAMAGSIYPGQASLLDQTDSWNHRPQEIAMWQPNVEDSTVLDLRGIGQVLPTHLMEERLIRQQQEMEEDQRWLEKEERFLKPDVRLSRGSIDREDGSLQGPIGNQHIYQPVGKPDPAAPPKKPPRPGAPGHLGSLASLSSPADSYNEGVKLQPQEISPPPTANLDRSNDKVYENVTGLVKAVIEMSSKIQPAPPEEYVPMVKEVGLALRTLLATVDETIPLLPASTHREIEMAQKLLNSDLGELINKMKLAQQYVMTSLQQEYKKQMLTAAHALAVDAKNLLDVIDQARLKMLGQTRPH
Sequence of Torsin-1A (Homo sapiens) (O14656 whole entry, looked up): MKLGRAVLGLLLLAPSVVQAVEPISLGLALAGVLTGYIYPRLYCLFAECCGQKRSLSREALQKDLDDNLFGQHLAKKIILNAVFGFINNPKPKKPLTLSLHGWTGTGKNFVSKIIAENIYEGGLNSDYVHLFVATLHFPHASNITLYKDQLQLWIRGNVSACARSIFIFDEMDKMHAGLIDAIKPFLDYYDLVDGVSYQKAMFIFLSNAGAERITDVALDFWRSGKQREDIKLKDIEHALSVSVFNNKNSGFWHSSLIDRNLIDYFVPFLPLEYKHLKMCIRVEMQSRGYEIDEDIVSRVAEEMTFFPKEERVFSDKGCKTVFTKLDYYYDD

Take `COc1ccc(C(=O)Nc2cccc(CN3C(=O)[C@@]4(O[C@@H](CC(=O)N(CCO)Cc5ccccc5)[C@H]([Si](C)(C)c5ccc(OC)cc5)[C@H]4C)c4ccccc43)c2)cc1`: the composite z-score in assay [1] worked out at 0.696; in assay [2], 1.01; in assay [3], 0.16; in assay [4], 0.193; in assay [5], 0.99; in assay [6], 1.08. Further, the composite z-score in the assay with Lefty1 is 1.18; in assay [8], 0.289; in assay [10], -0.198; in assay [15] it was -0.503; in assay [16] it was -0.101; in the assay with Torsin-1A (Homo sapiens) [17] it was 0.479. Also, the composite z-score with Torsin-1A (Homo sapiens) [18] came out at 1.16; in assay [19], 1.51. In addition, the z-score was -0.106 in [7]; -1.75 (inactive) in assay [9]; -4.44 (inactive) in [11]; -0.244 (inactive) in assay [12]; 3.3 (inactive) in assay [13]; -0.76 (inactive) in assay [14].
For the compound `CCCCCN1CC=CC23O[C@@H]4/C=C\CCC(C)OC(=O)C4[C@H]2C(=O)N(CCCCCCO)[C@@H]3C1=O` (stereo not given in full), the composite z-score is 0.371 in [1]; 0.229 in assay [2]; 0.0767 in [3]; -1.31 in assay [4]; 0.0532 in assay [5]; -0.0946 in [6]. In addition, the composite z-score is 0.744 in the assay with Lefty1; -0.65 in assay [8]; -0.399 in assay [10]; -0.749 in [15]; -0.153 in [16]; -0.96 in the assay with Torsin-1A (Homo sapiens) [17]. Moreover, the values for the composite z-score (in the assay with Torsin-1A (Homo sapiens) [18]; in assay [19]) were 0.109 and 0.758, respectively. Also, the z-score is 1.03 in assay [7]; 0.0812 (inactive) in assay [9]; 0.259 (inactive) in assay [11]; -0.943 (inactive) in assay [12]; 0.467 (inactive) in assay [13]; 0.938 (inactive) in [14].
`CCOC(=O)C[C@H]1[C@H](OC(=O)c2ccccc2-c2ccccc2)[C@@H](NC(=O)c2ccc3ccccc3n2)c2cc(OCCCO)ccc2N1C(=O)c1ccccc1`: the composite z-score in assay [1] was -0.0974; in assay [2] it was 0.378; in assay [3] it was 0.185; in assay [4] it was 0.322; in assay [5], 0.782; in [6], 0.16. Further, the composite z-score with Lefty1 was 0.634; in assay [8] it was 0.857; in assay [10] it was 0.233; in assay [15] it was -0.197; in [16] it was -0.0933; with Torsin-1A (Homo sapiens) [17], -0.0653. Also, the figures for the composite z-score (with Torsin-1A (Homo sapiens) [18]; in assay [19]) were 0.182 and 1.37, respectively. The z-score is 0.628 in assay [7]; 0.272 (inactive) in [9]; -0.0416 (inactive) in assay [11]; 1.12 (inactive) in assay [12]; 2.57 (inactive) in [13]; 0.655 (inactive) in [14].
Consider `C=C(C(=O)CC[C@H](OC(=O)c1ccccc1-c1ccccc1C(=O)O)c1ccccc1OCCO)C(C)C`, for which the composite z-score in assay [1] is -0.0781; in assay [2], 0.909; in assay [3], 0.0778; in assay [4] it was -0.115; in assay [5] it was 0.991; in [6] it was 1.24. Moreover, the composite z-score with Lefty1 is 1.01; in assay [8], 0.423; in assay [10] it was 0.121; in assay [15], -0.344; in assay [16], 0.0569; with Torsin-1A (Homo sapiens) [17] it was 0.659. The composite z-score with Torsin-1A (Homo sapiens) [18] came to 0.34; in assay [19], 1.49. The z-score in assay [7] was 0.743; in [9] it was -1.29 (inactive); in assay [11], -0.594 (inactive); in assay [12], -0.0112 (inactive); in [13], 3.25 (inactive); in assay [14], 1.19 (inactive).
In the case of `C=CCC(OC(C)=O)[C@@H]1[C@@H](N(Cc2ccc(-c3ccccc3)cc2)C(=O)Cc2ccc(F)cc2)c2cc(OCCCO)ccc2N1C(=O)Cc1ccc2ccccc2c1` (stereo not given in full), the composite z-score in assay [1] was -0.631; in [2], -0.0842; in [3] it was 0.318; in [4], -0.198; in assay [5], 0.305; in [6], -0.0712. Moreover, the composite z-score with Lefty1 is -0.0639; in assay [8], 0.139; in [10], 0.261; in assay [15], 0.612; in [16] it was 0.038; with Torsin-1A (Homo sapiens) [17], -0.194. The figures for the composite z-score (in the assay with Torsin-1A (Homo sapiens) [18]; in assay [19]) were -0.0043 and -0.0096, respectively. The z-score in assay [7] was 1.85; in assay [9], -1.2 (inactive); in assay [11] it was 0.189 (inactive); in assay [12], -0.59 (inactive); in assay [13] it was 0.367 (inactive); in [14], 0.997 (inactive).

The record behind these values is PubChem BioAssay.
